Five compounds from PubChem BioAssay can be followed below.

Calls of active or inactive are those of the source.

The test system of assay [1] is Human papillomavirus type 1a protein E7 (residues 44-93). Description: small molecules binding HPV E7 44-93 – biochemical, small-molecule microarray, residues 44-93, 635 nm fluorescence, primary screen (AID 1108).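 Also: E7 fragment applied at 1 µg/mL in TBST for 1 h at 4 C; score combines spot fluorescence with its signal to noise ratio.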 As to conditions: fluorescence 635 nm, higher = more signal.
A short description of assay [2]: hepatitis C replication reporter changes, two-sided – Huh7 cells, luciferase reporter, HCV replication inhibitor project, primary screen (AID 1109).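 Also: huh7 hepatoma cells harbouring a luciferase neomycin HCV replicon reporter; luciferase luminescence as measure of HCV replicon replication; test concentration not given here.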 To be noted: Huh7 HCV replicon luciferase reporter, 48 h; higher = more signal.
Assay [3] concerns the target Left-right determination factor 2 (Homo sapiens) (UniProt O00292). Description: small molecules binding LEFTY2 protein – biochemical, small-molecule microarray, 635 nm fluorescence scan, primary screen (AID 1110). As to conditions: higher = more signal.
In assay [4] the target is Calmodulin-1 (Homo sapiens) (UniProt P0DP23). Description: small molecules binding calmodulin-1 with EGTA – biochemical, small-molecule microarray, Cy5-labelled CALM1, profiling panel (AID 1111).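 Also: labelled calmodulin applied in Tris saline Tween buffer holding calcium plus EGTA and DTT.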 As to conditions: Cy5-CALM1 binding fluorescence, higher = more signal.
Assay [5] has the same target. Kind of assay: small molecules binding Ca-loaded calmodulin-1 – biochemical, small-molecule microarray, Cy5-labelled CALM1, plus calcium, artefact control for SMM control-protein annotation, profiling panel (AID 1112).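 Also: score merges spot fluorescence with signal to noise from triplicate slides.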 As to conditions: Cy5-CALM1 binding fluorescence, higher = more signal.
The nature of assay [6]: probe aWnt5a binding to arrayed compounds – biochemical, biotinylated probe, 635/667 nm fluorescence, primary screen (AID 1113).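 Also: score merges 667 nm fluorescence intensity with signal-to-noise per printed feature.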 To be noted: small-molecule microarray, higher = more signal.
Assay [7] can be described thus: probe aShh binding to arrayed compounds – biochemical, biotinylated probe, 635/667 nm fluorescence, primary screen (AID 1114).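 Also: probe is biotin-labelled aShh protein from a stem cell growth factor screen; measures binding of labelled protein to compounds printed on the slide; score merges feature fluorescence at 667 nm with signal-to-noise.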 To be noted: small-molecule microarray, higher = more signal.
Assay [8] in a line: probe aNog binding to arrayed compounds – biochemical, biotinylated probe, 635/667 nm fluorescence, primary screen (AID 1115).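 Also: probe is biotinylated aNog protein used at 0.15 µg/mL for 1 h at 4 C; z-score combines 667 nm fluorescence of each spot with its signal to noise.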 As to conditions: small-molecule microarray, higher = more signal.
Assay [9] deals with Torsin-1A-interacting protein 1 (Homo sapiens) (UniProt Q5JTV8). Description: compound microarray binding of lysate hLAP1 – cell lysate, small-molecule microarray, COS7 lysate, 635/667 nm fluorescence, primary screen (AID 1116). As to conditions: 635 nm fluorescence, higher = more signal.
Torsin-1A-interacting protein 1 (Homo sapiens), sequence (Q5JTV8 whole entry, looked up): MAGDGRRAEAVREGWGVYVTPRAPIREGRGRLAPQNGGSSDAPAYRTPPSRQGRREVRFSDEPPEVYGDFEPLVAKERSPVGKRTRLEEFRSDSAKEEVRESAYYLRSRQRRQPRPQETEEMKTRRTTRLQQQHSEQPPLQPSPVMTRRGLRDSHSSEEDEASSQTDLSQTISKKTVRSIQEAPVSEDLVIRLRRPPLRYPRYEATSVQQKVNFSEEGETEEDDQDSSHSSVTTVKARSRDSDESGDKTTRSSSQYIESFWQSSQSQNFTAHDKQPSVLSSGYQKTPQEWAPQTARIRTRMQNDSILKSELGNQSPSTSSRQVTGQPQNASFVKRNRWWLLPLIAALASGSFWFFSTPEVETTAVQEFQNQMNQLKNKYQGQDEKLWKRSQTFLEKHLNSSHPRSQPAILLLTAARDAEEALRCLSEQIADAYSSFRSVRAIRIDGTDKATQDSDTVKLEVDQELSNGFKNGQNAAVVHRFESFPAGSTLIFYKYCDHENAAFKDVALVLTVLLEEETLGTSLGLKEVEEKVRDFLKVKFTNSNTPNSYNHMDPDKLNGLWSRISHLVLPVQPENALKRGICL
Assay [10] has as its target Alpha-bungarotoxin (Bungarus multicinctus) (UniProt P60615). Description: compounds binding labelled alpha-BTX control protein – biochemical, small-molecule microarray, Alexa647 label, 635/667 nm fluorescence, artefact control for SMM control protein annotation, profiling panel (AID 1117). As to conditions: alpha-BTX-A647 binding fluorescence, higher = more signal.
Assay [11] concerns the target Albumin (Bos taurus) (UniProt P02769). Kind of assay: compounds binding labelled BSA control protein – biochemical, small-molecule microarray, Alexa647 label, 635/667 nm fluorescence, artefact control for SMM control protein annotation, profiling panel (AID 1118).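 Also: score merges 667 nm emission intensity and signal-to-noise per printed compound spot.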 To be noted: BSA-A647 binding, fluorescence 635 nm, higher = more signal.
Assay [12] is described as follows: probe aXIP binding to arrayed compounds – biochemical, NeuroSMM set, 635/667 nm fluorescence, primary screen (AID 1119).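 Also: probe is the protein aXip251-270 applied at 1 µg/mL to compound-printed slides; binding of probe to printed compounds measured as 667 nm fluorescence plus signal to noise.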 To be noted: small-molecule microarray, higher = more signal, called active from +8 up or from −8 down.
Assay [13] can be described thus: probe aNOTCH3 binding on compound microarray – biochemical, small-molecule microarray, 635/667 nm fluorescence, primary screen (AID 1120).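 Also: probe is a biotin-tagged antibody raised against NOTCH3 rather than NOTCH3 protein; score merges spot fluorescence near 667 nm with spot signal to noise.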 As to conditions: higher = more signal.
A short description of assay [14]: probe aNOTCH2 binding on compound microarray – biochemical, small-molecule microarray, 635/667 nm fluorescence, primary screen (AID 1121).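 Also: score merges feature fluorescence read at 667 nm with its signal to noise.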 As to conditions: higher = more signal.
The target in assay [15] is Carbonic anhydrase 2 (Homo sapiens) (UniProt P00918). Kind of assay: compounds binding carbonic anhydrase 2 – biochemical, small-molecule microarray, Alexa647-labelled CAII, profiling panel (AID 1122). To be noted: CAII-A647 binding fluorescence, higher = more signal.
A short description of assay [16]: COS7 lysate on small-molecule microarray, probe aHis, 635 nm (AID 1123).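 Also: z-score combines 667nm fluorescence intensity with signal-to-noise per printed compound spot.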 To be noted: COS7 cell lysate, fluorescence, higher = more signal.
Assay [17] is described as follows: probe aLAP1 signal on lysate-treated microarray – cell lysate, small-molecule microarray, COS7 lysate, primary screen (AID 1124).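 Also: lysate comes from COS7 cells expressing LAP1 and is applied at 0.3 µg/mL; score merges spot fluorescence near 667 nm with signal-to-noise over triplicate slides.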 As to conditions: probe aLAP1, fluorescence, higher = more signal.
In assay [18] the test system is Sam68 (KHDRBS1). Kind of assay: compounds binding KHDRBS1 protein – biochemical, small-molecule microarray, 635 nm fluorescence, primary screen (AID 1125).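 Also: score merges 667 nm channel intensity with signal to noise over triplicate slides.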 As to conditions: higher = more signal.
The test system of assay [19] is Chordin-like protein 2 (CHRDL2). Kind of assay: compounds binding chordin-like 2 – biochemical, small-molecule microarray, 635 nm fluorescence, primary screen (AID 1126).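 Also: printed compound slides probed with Chrdl2 protein at 4 µg/mL for 1 h at 4 C; score merges 667 nm emission intensity with signal to noise over three replicate slides.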 To be noted: fluorescence 635 nm, higher = more signal.
The target of assay [20] is Concanavalin-A (Canavalia ensiformis) (UniProt P02866). Description: compounds binding concanavalin A lectin – biochemical, small-molecule microarray, Alexa647 label, 635 nm, artefact control for SMM control protein annotation, primary screen (AID 1127).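 Also: z combines 667 nm emission intensity with signal-to-noise across three replicate slides.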 As to conditions: ConA-A647 binding fluorescence, higher = more signal.
Concanavalin-A (Canavalia ensiformis), sequence (P02866 whole entry, looked up): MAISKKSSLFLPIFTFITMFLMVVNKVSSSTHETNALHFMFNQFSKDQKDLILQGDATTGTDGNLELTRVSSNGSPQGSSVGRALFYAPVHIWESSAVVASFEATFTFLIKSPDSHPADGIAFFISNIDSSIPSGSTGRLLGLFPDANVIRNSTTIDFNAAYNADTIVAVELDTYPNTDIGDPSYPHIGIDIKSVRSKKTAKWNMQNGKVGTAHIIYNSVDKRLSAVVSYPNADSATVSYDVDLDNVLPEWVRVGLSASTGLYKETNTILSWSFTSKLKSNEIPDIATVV

Left-right determination factor 2 (Homo sapiens), sequence (O00292 whole entry, looked up): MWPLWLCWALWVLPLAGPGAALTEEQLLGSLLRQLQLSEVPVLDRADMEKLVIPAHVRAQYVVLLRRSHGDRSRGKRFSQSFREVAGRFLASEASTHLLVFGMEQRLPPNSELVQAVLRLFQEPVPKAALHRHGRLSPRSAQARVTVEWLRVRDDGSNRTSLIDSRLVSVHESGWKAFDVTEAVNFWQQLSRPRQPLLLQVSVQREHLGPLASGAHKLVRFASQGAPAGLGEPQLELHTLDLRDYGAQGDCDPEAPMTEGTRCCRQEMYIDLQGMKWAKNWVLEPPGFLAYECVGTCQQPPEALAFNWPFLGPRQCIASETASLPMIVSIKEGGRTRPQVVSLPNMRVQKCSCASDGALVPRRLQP
Alpha-bungarotoxin (Bungarus multicinctus), sequence (P60615 whole entry, looked up): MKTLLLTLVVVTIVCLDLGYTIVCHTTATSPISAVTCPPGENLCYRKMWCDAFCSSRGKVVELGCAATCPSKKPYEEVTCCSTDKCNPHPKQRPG
Albumin (Bos taurus), sequence (P02769 whole entry, looked up): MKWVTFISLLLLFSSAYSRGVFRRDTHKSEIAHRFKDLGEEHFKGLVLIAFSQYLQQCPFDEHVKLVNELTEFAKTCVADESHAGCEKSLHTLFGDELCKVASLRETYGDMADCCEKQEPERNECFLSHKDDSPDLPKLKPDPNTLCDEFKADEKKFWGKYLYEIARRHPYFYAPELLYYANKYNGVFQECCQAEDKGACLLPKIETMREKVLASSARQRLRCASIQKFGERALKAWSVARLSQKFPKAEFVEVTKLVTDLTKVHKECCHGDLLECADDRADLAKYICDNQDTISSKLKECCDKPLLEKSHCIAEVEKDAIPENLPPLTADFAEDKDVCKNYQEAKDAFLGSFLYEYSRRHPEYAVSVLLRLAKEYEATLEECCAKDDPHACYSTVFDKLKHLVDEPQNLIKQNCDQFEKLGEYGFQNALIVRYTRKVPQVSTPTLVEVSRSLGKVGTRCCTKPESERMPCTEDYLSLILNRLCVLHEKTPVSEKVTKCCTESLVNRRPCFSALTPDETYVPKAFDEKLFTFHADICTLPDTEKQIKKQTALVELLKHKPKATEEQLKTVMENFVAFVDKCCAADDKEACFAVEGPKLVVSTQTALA

In the case of `CC(C)CCC[C@@H](C)[C@H]1CC[C@@]2(C)C3=C(CC[C@]12C)[C@@]1(C)CC[C@H](OC(=O)C(C)(C)C)C(C)(C)C1CC3` (stereo not given in full), the composite z-score in assay [1] was 0.506; in assay [3], 0.502; in assay [4], 0.0548; in [5], -0.718; in [6] it was -0.0792; in assay [7], -0.134. The composite z-score is -0.705 in [8]; -0.0812 in assay [9]; 0.448 in assay [10]; -0.0648 in [11]; -0.0396 in assay [13]; -0.191 in assay [14]. Also, the composite z-score was -0.0485 in assay [15]; 1.25 in assay [16]; -0.0838 in [17]; 0.657 in assay [18]; 0.547 in [19]; 0.632 in assay [20]. For the same compound, the z-score in assay [2] is -0.435. Moreover, the composite Z-score in assay [12] was -0.598 (inactive).
For the compound `C[C@]12C(=O)N(CCCO)[C@@H]3C(=O)N(c4ccc(Cl)cc4)CC=CC31O[C@@H]1/C=C\CCCOC(=O)C12` (stereo not given in full), the composite z-score was -0.202 in [1]; -1.31 in assay [3]; -0.887 in assay [4]; -0.203 in assay [5]; -0.202 in assay [6]; -0.0904 in assay [7]. Further, the composite z-score in assay [8] was 0.309; in assay [9], 2.33; in [10], -0.777; in [11], 0.309; in [13], -0.305; in assay [14], -0.118. The composite z-score was 0.883 in [15]; 1.46 in [16]; 0.492 in [17]; 0.518 in assay [18]; -1.38 in [19]; -0.743 in [20]. Further, the z-score in [2] was -0.513. In addition, the composite Z-score in [12] was 0.264 (inactive).
Consider `CN(C)C(=O)[C@@]1(Cc2ccccc2N=[N+]=[N-])N=C(c2ccc(OCCCO)cc2)O[C@H]1c1ccccc1N=[N+]=[N-]`, for which the composite z-score was 1.41 in assay [1]; -0.121 in [3]; 1.43 in assay [4]; 0.859 in assay [5]; -0.0403 in assay [6]; 0.108 in assay [7]. Moreover, the composite z-score in assay [8] came to 0.566; in assay [9] it was 1.29; in [10] it was 1.6; in assay [11], 0.89; in [13] it was 0.277; in assay [14], 0.083. In addition, the composite z-score in assay [15] stood at 0.565; in assay [16], 1.65; in assay [17], 0.372; in assay [18], 1.33; in assay [19], 0.325; in [20], 0.819. In [2], the z-score was -2.28. The composite Z-score in assay [12] was 0.167 (inactive).
On to `C[N+](C)(C)CCCC[C@@H]1NC(=O)[C@@H]2C[C@H](C(=O)O)[C@H](c3cccc(OCCO)c3)N2C1=O`, for which the composite z-score in assay [1] was 0.17; in assay [3] it was -0.8; in assay [4], -0.705; in assay [5], 0.417; in assay [6] it was -0.276; in [7], -0.0681. Besides, the composite z-score in [8] is -0.326; in assay [9], -0.0851; in [10], -1.03; in assay [11], -1.33; in assay [13], -0.324; in assay [14], 0.0022. For the same compound, the composite z-score in [15] was 0.49; in assay [16], 0.64; in assay [17], 0.303; in assay [18], -0.0913; in assay [19], 0.451; in assay [20] it was 1.02. In assay [2], the z-score was -0.208. In addition, the composite Z-score in [12] was 1.31 (inactive).
Regarding `O=C1O[C@@H](c2ccccc2)[C@@H](c2ccccc2)N2[C@@H](c3ccc(O)cc3)[C@]3(C(=O)Nc4ccc(C#CC5=CCCCC5)cc43)[C@@H](C(=O)Nc3nc4ccccc4s3)[C@H]12`, the composite z-score in assay [1] was 1.4; in assay [3], 1.25; in assay [4], 1.48; in assay [5], -0.18; in assay [6] it was 0.428; in assay [7] it was 0.368. Also, the composite z-score in assay [8] was 2.02; in [9], 0.825; in assay [10] it was 1.87; in [11], 0.787; in [13] it was 0.887; in [14], 0.47. The composite z-score in assay [15] is 0.58; in assay [16], 2.03; in [17] it was 0.784; in [18], 1.29; in [19] it was 0.842; in [20] it was 1.1. Further, in assay [2], the z-score was -0.99. Also, the composite Z-score in assay [12] is -0.199 (inactive).
